Source: PubChem BioAssay AID652119 (Broad Institute, 2013)
The source made the active and inactive calls.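 How the source made its calls: active means compounds whose fitted half-maximal cell-killing potency is at most twice their top tested dose; inconclusive means flat curve with 30 to 70% signal loss, or poor fit; inactive means the rest.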

Assay: HEK293 cell cytotoxicity, dose response, cytotoxicity control, HEK293T, ATP luminescence, dry powder (AID 652119)
Conditions: HEK293T viability, CellTiter-Glo ATP luminescence, 48 h; series mostly up to 26 µM

SMILES | outcome
CCOC(=O)C1(CCOc2ccccc2)CCN(Cc2cccc(Cl)c2)CC1 | inactive
CCOC(=O)C1(Cc2ccccc2)CCN(Cc2ccc(O)c(Cl)c2)CC1 | inactive
CCNC(=O)C1(CCOc2ccccc2)CCN(Cc2ccc(O)c(Cl)c2)CC1 | inactive
O=C(NC1CCCC1)C1(CCOc2ccccc2)CCN(Cc2ccc(O)c(Cl)c2)CC1 | inactive
CCOC(=O)C1(CCOc2ccccc2)CCN(Cc2ccc(O)cc2)CC1 | inactive
CCOC(=O)C1(CCOC)CCCN(Cc2ccc(Cl)cc2)C1 (stereo unspecified) | inactive
CCOC(=O)C1(Cc2cccc(OC)c2)CCN(Cc2ccc(O)c(Cl)c2)CC1 | inactive
C=CCOc1ccc(CN2CCC(CCOc3ccccc3)(C(=O)OCC)CC2)cc1Cl | inactive
CC(C)OC(=O)C1(CCOc2ccccc2)CCN(Cc2ccc(O)c(Cl)c2)CC1 | inactive
CCOC(=O)C1CCN(C(=O)OC(C)(C)C)CC1 | inactive
CCOC(=O)C1(CCOc2ccccc2)CCN(Cc2ccc(OC)c(Cl)c2)CC1 | inactive
